± gives the standard deviation of the averaged measurements. In all, about 33,000 sequences were measured (“E-score (rank enrichment, -0.5 to 0.5)”: median about -0.0028, highest 2% from about 0.23 on). For the sample, the highest values were picked, then their nearest neighbours and some sequences at random.
tested on: 2Sb-muMax20 (muMax20 with two 1,3-bis(methyl)benzene Cys staples, A13C/A17C and Q88C/A92C, C-terminal Lys); test: PBM 8-mer E-score (E-score (rank enrichment, -0.5 to 0.5)); higher = stronger preferential binding
Protocol: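 Protein binding microarray (universal PBM chip covering all 10-mers in fixed probe flanks) with chemically synthesized human Max(13-93) bHLH-LZ analogs (not full-length Max) bearing noncanonical residues (hArg, Tha, Aib, Nle at 65) and aromatic Cys staples. Read-out per 8-mer (and its reverse complement): E-score (rank-based enrichment, -0.5 to 0.5) and Z-score of median probe intensity.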

Row | Sequence | PBM 8-mer E-score
1 | AAAGTGCA | 0.0798 ± 0.0049
2 | CTACGCGC | -0.0145 ± 0.047
3 | ATAAGGTA | 0.132 ± 0.044
4 | GAGCCCGC | -0.24 ± 0.016
5 | GCCGGCCC | -0.162 ± 0.0086
6 | CCCATTAA | 0.13 ± 0.0083
7 | AGTAGAAT | 0.192 ± 0.0085
8 | GGAAGTAA | 0.262 ± 0.0039
9 | CGGTGGGA | 0.00626 ± 0.078
10 | ACGCTCTG | -0.0545 ± 0.0079
11 | GGTGCCGA | -0.189 ± 0.027
12 | AGAAATGG | 0.251 ± 0.033
13 | GTAGTGAA | 0.206 ± 0.042
14 | CCGCTGGC | -0.26 ± 0.0032
15 | ATCTACTG | -0.00445 ± 0.014
16 | CTCCCCTC | 0.147 ± 0.072
17 | GACCAGAC | -0.231 ± 0.026
18 | GCATGCGC | 0.112 ± 0.049
19 | AGCCCCGG | -0.0543 ± 0.054
20 | ATTATACG | 0.0799 ± 0.014
21 | AGCGCCCC | -0.0138 ± 0.11
22 | AATTGGGA | 0.218 ± 0.012
23 | ACGCCCCC | -0.18 ± 0.1
24 | GAAGTTGC | -0.202 ± 0.021
25 | CATCCTGG | -0.145 ± 0.035

Row | Sequence | PBM 8-mer E-score
26 | GTTGGGGA | 0.166 ± 0.092
27 | ACGGTCAG | -0.313 ± 0.0032
28 | CATCTTGA | -0.0488 ± 0.041
29 | CTAGGCAA | -0.167 ± 0.047
30 | CGATGGTA | -0.0858 ± 0.023
31 | ACAATCGG | -0.076 ± 0.075
32 | AGGAACTG | -0.188 ± 0.049
33 | ACCCCTAG | 0.11 ± 0.029
34 | ATACTAAA | 0.274 ± 0.073
35 | CTTGTACA | 0.0642 ± 0.09
36 | TATAAACA | 0.156 ± 0.011
37 | CCCACTAA | 0.177 ± 0.014
38 | ACACTACG | 0.0974 ± 0.045
39 | ACCCCTAA | 0.218 ± 0.037
40 | GAAAGCTA | 0.0215 ± 0.023
41 | GTGCCGCA | -0.0229 ± 0.078
42 | TATAACCA | 0.125 ± 0.024
43 | CTTAATAC | 0.244 ± 0.042
44 | TCCCGCCA | -0.0896 ± 0.035
45 | CTATTAAA | 0.125 ± 0.055
46 | CCATGTAC | -0.0138 ± 0.036
47 | CAGAAAAA | -0.0726 ± 0.05
48 | CGCGACCG | -0.221 ± 0.029
49 | CCCATTGA | 0.02 ± 0.063
50 | ATATTGAA | 0.0093 ± 0.059

Row | Sequence | PBM 8-mer E-score
51 | ACATGGGA | 0.0654 ± 0.083
52 | CCCGCCAC | 0.239 ± 0.034
53 | AAATACAA | 0.0975 ± 0.074
54 | CTCGGCGA | -0.0762 ± 0.055
55 | CACAGTAG | -0.0155 ± 0.0072
56 | GGAAATAC | -0.0227 ± 0.051
57 | AGGAGGTC | -0.222 ± 0.015
58 | TAACGCGA | 0.0123 ± 0.0097
59 | CCCCTTCA | 0.294 ± 0.014
60 | AGTGCGAC | -0.0265 ± 0.057
61 | GGGGTATA | 0.217 ± 0.071
62 | TAATTGCA | 0.178 ± 0.022
63 | CATAGACA | 0.0657 ± 0.028
64 | ATTGTTTG | 0.106 ± 0.05
65 | CCATGTAG | 0.172 ± 0.0065
66 | TCACGGGA | -0.0219 ± 0.047
67 | GATAGGGA | -0.111 ± 0.072
68 | CTTGTATA | 0.164 ± 0.018
69 | GCGCGGGA | -0.038 ± 0.036
70 | CAACTTGC | -0.1303 ± 0.0012
71 | CTATCTTC | 0.0336 ± 0.054
72 | CCATGGGG | -0.134 ± 0.03
73 | ACAGATTA | -0.0104 ± 0.027
74 | CACACCCG | -0.111 ± 0.0078
75 | CCTACACC | 0.00456 ± 0.037

Row | Sequence | PBM 8-mer E-score
76 | CATCCATG | -0.0304 ± 0.072
77 | ACCAGGCC | -0.168 ± 0.022
78 | ATACAAGC | 0.284 ± 0.043
79 | ATCTACTC | -0.0796 ± 0.04
80 | CCGTATAC | 0.0522 ± 0.032
81 | TATAGGGA | -0.0259 ± 0.048
82 | ACCACGCG | 0.283 ± 0.02
83 | GTTAAGTA | 0.0909 ± 0.029
84 | CAATTGCA | 0.241 ± 0.03
85 | ATATGAAG | -0.0272 ± 0.098
86 | ACCGCCCC | 0.171 ± 0.074
87 | CAGAGCAG | -0.155 ± 0.026
88 | AACCACGG | -0.276 ± 0.0092
89 | AAGGTATT | 0.0792 ± 0.027
90 | AACCATAT | 0.232 ± 0.0038
91 | GAATCTAC | 0.0758 ± 0.0052
92 | AGTGGGGC | 0.0302 ± 0.058
93 | TCCACCCA | 0.0351 ± 0.068
94 | ATTTTGTG | 0.0967 ± 0.078
95 | TCATACAA | 0.235 ± 0.035
96 | AATTAGTC | 0.0882 ± 0.024
97 | ATATGATA | 0.257 ± 0.058
98 | GTCGTAAC | 0.00633 ± 0.033
99 | ACGCTTAC | -0.00865 ± 0.0059
100 | ATCTAGTA | -0.0228 ± 0.022

Row | Sequence | PBM 8-mer E-score
101 | AGCGAAGA | -0.0699 ± 0.084
102 | TAGAACGA | 0.0786 ± 0.036
103 | GCTCCGTA | -0.181 ± 0.026
104 | ATAATCAG | 0.198 ± 0.028
105 | GGTGTCCA | 0.00348 ± 0.039
106 | AAACCTAC | 0.279 ± 0.06
107 | AGTGGGAG | -0.0115 ± 0.017
108 | ACAGCAAA | 0.0417 ± 0.047
109 | AAAGGTAG | 0.176 ± 0.01
110 | TAACTGGA | -0.0436 ± 0.0063
111 | CAGTAAGG | -0.0281 ± 0.052
112 | TAAGTTCA | -0.0564 ± 0.0074
113 | CTGACTTA | 0.107 ± 0.048
114 | AATATTAA | 0.335 ± 0.045
115 | AGTTCGTA | -0.119 ± 0.064
116 | AAAGCAAT | 0.268 ± 0.011
117 | GACGTGCC | -0.174 ± 0.023
118 | ACATGTGA | 0.308 ± 0.033
119 | CTTAGCCA | -0.0016 ± 0.011
120 | AACAGAAA | 0.0674 ± 0.036
121 | GCAGGTGA | -0.000525 ± 0.049
122 | AATGGGGA | 0.143 ± 0.0043
123 | ATATGCCA | 0.305 ± 0.06
124 | AAACACGT | 0.238 ± 0.0029
125 | GTCCGACA | -0.0883 ± 0.025

Row | Sequence | PBM 8-mer E-score
126 | AATTGAAA | 0.272 ± 0.014
127 | CATATGCG | 0.192 ± 0.0076
128 | GGGTACAA | 0.0409 ± 0.026
129 | TCCCATAA | 0.0657 ± 0.052
130 | ACTTTCGA | 0.0801 ± 0.036
131 | TACCCCCA | -0.0172 ± 0.023
132 | TAGTTGAA | 0.23 ± 0.012
133 | GAGTGGGA | -0.0417 ± 0.045
134 | AATTGCTG | 0.0578 ± 0.078
135 | CGATATAC | 0.156 ± 0.025
136 | GACATAGA | -0.0561 ± 0.027
137 | GACACATA | 0.0252 ± 0.086
138 | ACACATGT | 0.334 ± 0.0089
139 | AATTACCC | 0.286 ± 0.012
140 | ACCACGTA | -0.0697 ± 0.045
141 | CGTGTTCC | -0.101 ± 0.093
142 | CATCGTAC | -0.0597 ± 0.0024
143 | GGGAATAA | 0.273 ± 0.024
144 | AATTAAGT | 0.24 ± 0.005
145 | AAAGTGTA | 0.185 ± 0.019
146 | CGACGATA | -0.0378 ± 0.027
147 | AGTGGGGA | 0.3126 ± 0.0004
148 | ATATTTCC | -0.00852 ± 0.065
149 | CAAGAGTC | -0.073 ± 0.074
150 | GTACAAAA | 0.27 ± 0.0082

Row | Sequence | PBM 8-mer E-score
151 | GCTTCTCC | 0.0389 ± 0.0059
152 | CCTCCCCC | -0.17 ± 0.14
153 | CCGCCCCA | 0.349 ± 0.038
154 | GCCCAGGA | -0.14 ± 0.058
155 | ATATACTA | 0.2955 ± 0.0011
156 | ACTTCTTA | 0.125 ± 0.057
157 | ACGTGTGG | 0.151 ± 0.034
158 | GAGCCCAA | 0.238 ± 0.016
159 | GATTGTAC | 0.051 ± 0.031
160 | ATCGGCTG | -0.182 ± 0.06
161 | CTGTTTAA | 0.0361 ± 0.028
162 | AACATACG | 0.273 ± 0.019
163 | ATATTACA | 0.173 ± 0.13
164 | AGTATTTA | 0.195 ± 0.012
165 | ACCCCAGT | 0.336 ± 0.028
166 | AGTGGGTC | -0.178 ± 0.017
167 | AATTGGTG | 0.142 ± 0.023
168 | GCTAATTA | 0.235 ± 0.039
169 | GTCGCGGA | -0.206 ± 0.07
170 | AATACCCG | -0.105 ± 0.092
171 | ATGGCGCG | 0.0718 ± 0.02
172 | AATTTATC | 0.18 ± 0.013
173 | CAATAGGG | 0.0594 ± 0.051
174 | CTTTACGA | -0.11 ± 0.061
